Where “and” joins values, the source holds several entries; their conditions need not be identical. Equal values may be shown once. Results filed as inconclusive are left out. Calls of active or inactive are those of the source. How the source made its calls, unless noted: active means hit-call score of the fitted dose curve at least 0.9, where 1 is the maximum; inconclusive means response in the unintended direction; inactive means score below 0.9.
How the values were obtained:
[1] = target: human Peroxisome Proliferator-activated Receptor delta (PPARd), PPARD (gene 5467) (UniProt Q03181); assay: ATG_PPARd_TRANS: Attagene TRANS-FACTORIAL HepG2 Assay for human Peroxisome Proliferator-activated Receptor delta (PPARd) (AID 2283002)
Procedure, shortened: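 Transient HepG2 transfection (multiple GAL4-UAS RTUs, chimeric receptor-Gal4); 24 h dosing; total RNA → oligo(dT) RT → PCR → 6-FAM primer extension → HpaI cut → CE. Positive direction vs DMSO.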

[2] = read-out: Intercellular Adhesion Molecule 1 (ICAM1), ICAM1 (gene 3383); assay: BSK_3C_ICAM1: BioMAP Diversity Plus: 3C Assay for Intercellular Adhesion Molecule 1 (ICAM1) Biomarker Activity (AID 2283003; active means hit-call score of the fitted dose curve at least 0.9, where 1 is the maximum; inactive means score below 0.9); conditions: primary human endothelial cells (HUVEC); actives raise or lower the signal
Procedure, shortened: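 Chemicals are dosed onto primary human umbilical vein endothelium (3C system). After 24 h, ICAM-1 is measured by ELISA, and responses are fitted bidirectionally relative to DMSO.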

[3] = BSK_3C_Proliferation: Cell Proliferation Assessment in the BioMAP Diversity Plus: 3C Assay (AID 2283006; active means hit-call score of the fitted dose curve at least 0.9, where 1 is the maximum; inactive means score below 0.9;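 on AC50: potency may reflect either rise or fall in cell number versus DMSO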); conditions: primary human endothelial cells (HUVEC)
Procedure, shortened: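 Cells (human umbilical vein endothelial, sub-confluent) receive test chemical; after 48 h they are fixed in 10% trichloroacetic acid, stained with 0.1% SRB and read at 560 nm. Activity is referenced to DMSO, fitting increases and decreases.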

[4] = target: Nuclear receptor subfamily 1 group I member 2 (Homo sapiens) (UniProt O75469); assay: ATG_PXR_TRANS: Attagene TRANS-FACTORIAL HepG2 Assay for human Pregnane X Receptor (PXR) (AID 2283008)
Procedure, shortened: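 Trans-factorial format: exogenous NR-Gal4 fusion activity, not endogenous factor, in transfected human HepG2 liver cells. After 24 h dosing, RNA isolated, reverse-transcribed, amplified and resolved by capillary electrophoresis; induction scored versus DMSO.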

[5] = target: human Retinoic Acid Receptor gamma (RARg), RARG (gene 5916) (UniProt P13631); assay: ATG_RARg_TRANS: Attagene TRANS-FACTORIAL HepG2 Assay for human Retinoic Acid Receptor gamma (RARg) (AID 2283009)
Procedure, shortened: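 TRANS format measured activity of exogenous NR-GAL4 fusion (RARg) in transfected HepG2 liver cells after 24 h dosing. Induced reporter RNA was detected by RT-PCR/capillary electrophoresis fluorescence, analysed in the positive direction against DMSO.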

[6] = target: Retinoic acid receptor alpha (Homo sapiens) (UniProt P10276); assay: ATG_RARa_TRANS: Attagene TRANS-FACTORIAL HepG2 Assay for human Retinoic Acid Receptor alpha (RARa) (AID 2283005)
Procedure, shortened: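 Reporter transcripts, measured by RT-PCR with fluorescent labeling and capillary electrophoresis after 24 h dosing, reflect activity of an exogenous human RARa–GAL4 fusion in transiently transfected HepG2. Fitted for increase relative to DMSO.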

[7] = target: human Retinoic Acid Receptor beta (RARb), RARB (gene 5915) (UniProt P10826); assay: ATG_RARb_TRANS: Attagene TRANS-FACTORIAL HepG2 Assay for human Retinoic Acid Receptor beta (AID 2283004)
Procedure, shortened: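 HepG2 cells were transiently transfected with GAL4-UAS reporter units that report activity of exogenous chimeric NR-Gal4 proteins, then exposed to compound for 24 h. Reporter mRNA was quantified by RT-PCR with capillary electrophoresis fluorescence, as gain of signal over DMSO.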

[8] = target: human RAR-related Orphan Receptor beta (RORb), RORB (gene 6096) (UniProt Q92753); assay: ATG_RORb_TRANS: Attagene TRANS-FACTORIAL HepG2 Assay for human RAR-related Orphan Receptor beta (RORb) (AID 2283010)
Procedure, shortened: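 Transfect HepG2 with multiple GAL4-UAS reporter transcription units; dose chemicals for 24 h; isolate RNA, reverse-transcribe and PCR-amplify reporter sequences; label, digest and resolve fragments by capillary electrophoresis; fit increases relative to DMSO.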

[9] = target: human Peroxisome Proliferator-activated Receptor alpha (PPARa), PPARA (gene 5465) (UniProt Q07869); assay: ATG_PPARa_TRANS: Attagene TRANS-FACTORIAL HepG2 Assay for human Peroxisome Proliferator-activated Receptor alpha (PPARa) (AID 2283001)
Procedure, shortened: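 Reporter transcripts quantified by RT-PCR plus capillary electrophoresis after 24 h treatment, fitted upward relative to DMSO. Cells: human HepG2 transiently carrying multiple GAL4-UAS reporter units driven by NR-Gal4 chimeras.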

[10] = target: Peroxisome proliferator-activated receptor gamma (Homo sapiens) (UniProt P37231); assay: ATG_PPARg_TRANS: Attagene TRANS-FACTORIAL HepG2 Assay for human Peroxisome Proliferator-activated Receptor-gamma (PPARg) (AID 2283007)
Procedure, shortened: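 Multiplexed reporter transcription units in HepG2, 24 h dosing, reporter transcripts quantified by fluorescent RT-PCR and capillary electrophoresis. Increase over DMSO scored.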

Measured: AC50

human Retinoic Acid Receptor beta (RARb), RARB (gene 5915), sequence (P10826 whole entry, looked up, the tested form may be a part): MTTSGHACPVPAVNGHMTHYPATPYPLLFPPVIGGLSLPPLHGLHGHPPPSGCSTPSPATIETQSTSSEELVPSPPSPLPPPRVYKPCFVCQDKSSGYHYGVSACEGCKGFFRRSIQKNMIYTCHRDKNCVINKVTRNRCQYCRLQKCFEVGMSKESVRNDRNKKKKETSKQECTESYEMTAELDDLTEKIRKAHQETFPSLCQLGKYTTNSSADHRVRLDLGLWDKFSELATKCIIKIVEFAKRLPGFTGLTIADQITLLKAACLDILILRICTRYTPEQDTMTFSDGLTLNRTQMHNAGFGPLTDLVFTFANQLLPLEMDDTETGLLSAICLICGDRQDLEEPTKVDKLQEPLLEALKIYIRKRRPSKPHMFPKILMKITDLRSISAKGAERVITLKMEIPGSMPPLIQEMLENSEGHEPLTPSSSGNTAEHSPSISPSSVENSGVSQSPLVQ
Nuclear receptor subfamily 1 group I member 2 (Homo sapiens), sequence (O75469 whole entry, looked up, the tested form may be a part): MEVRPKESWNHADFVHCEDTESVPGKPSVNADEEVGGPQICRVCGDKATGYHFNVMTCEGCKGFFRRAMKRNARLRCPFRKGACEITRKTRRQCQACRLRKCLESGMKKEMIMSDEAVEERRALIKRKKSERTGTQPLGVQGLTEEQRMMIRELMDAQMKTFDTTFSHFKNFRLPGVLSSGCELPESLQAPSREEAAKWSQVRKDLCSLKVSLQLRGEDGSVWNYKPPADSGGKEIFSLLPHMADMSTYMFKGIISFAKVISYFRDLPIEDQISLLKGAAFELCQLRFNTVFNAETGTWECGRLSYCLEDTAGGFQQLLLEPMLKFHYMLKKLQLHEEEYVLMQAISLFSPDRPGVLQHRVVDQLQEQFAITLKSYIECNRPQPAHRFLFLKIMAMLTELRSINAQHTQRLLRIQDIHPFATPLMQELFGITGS
human Retinoic Acid Receptor gamma (RARg), RARG (gene 5916), sequence (P13631 whole entry, looked up, the tested form may be a part): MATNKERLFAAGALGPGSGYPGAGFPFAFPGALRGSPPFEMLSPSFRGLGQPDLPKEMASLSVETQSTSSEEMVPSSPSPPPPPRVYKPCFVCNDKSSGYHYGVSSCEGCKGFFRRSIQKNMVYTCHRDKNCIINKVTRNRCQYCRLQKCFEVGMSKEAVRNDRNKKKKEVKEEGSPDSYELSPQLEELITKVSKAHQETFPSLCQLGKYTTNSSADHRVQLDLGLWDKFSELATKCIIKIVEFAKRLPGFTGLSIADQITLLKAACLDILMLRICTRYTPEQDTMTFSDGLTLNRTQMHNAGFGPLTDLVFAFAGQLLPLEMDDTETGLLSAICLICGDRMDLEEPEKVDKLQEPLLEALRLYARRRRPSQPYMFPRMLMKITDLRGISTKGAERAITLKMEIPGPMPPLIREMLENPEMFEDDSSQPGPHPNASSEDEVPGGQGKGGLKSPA
human Peroxisome Proliferator-activated Receptor delta (PPARd), PPARD (gene 5467), sequence (Q03181 whole entry, looked up, the tested form may be a part): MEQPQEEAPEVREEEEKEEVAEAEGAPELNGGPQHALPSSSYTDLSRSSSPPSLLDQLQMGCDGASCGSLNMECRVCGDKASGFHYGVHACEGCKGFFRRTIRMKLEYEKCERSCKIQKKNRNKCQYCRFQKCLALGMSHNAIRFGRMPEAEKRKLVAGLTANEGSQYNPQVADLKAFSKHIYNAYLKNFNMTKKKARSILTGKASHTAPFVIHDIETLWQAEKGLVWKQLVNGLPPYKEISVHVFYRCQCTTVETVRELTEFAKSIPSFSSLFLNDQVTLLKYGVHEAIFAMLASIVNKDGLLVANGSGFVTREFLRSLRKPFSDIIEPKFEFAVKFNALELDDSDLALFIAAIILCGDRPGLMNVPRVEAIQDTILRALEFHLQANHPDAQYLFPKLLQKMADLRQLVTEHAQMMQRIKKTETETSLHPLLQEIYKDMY
Retinoic acid receptor alpha (Homo sapiens), sequence (P10276 whole entry, looked up, the tested form may be a part): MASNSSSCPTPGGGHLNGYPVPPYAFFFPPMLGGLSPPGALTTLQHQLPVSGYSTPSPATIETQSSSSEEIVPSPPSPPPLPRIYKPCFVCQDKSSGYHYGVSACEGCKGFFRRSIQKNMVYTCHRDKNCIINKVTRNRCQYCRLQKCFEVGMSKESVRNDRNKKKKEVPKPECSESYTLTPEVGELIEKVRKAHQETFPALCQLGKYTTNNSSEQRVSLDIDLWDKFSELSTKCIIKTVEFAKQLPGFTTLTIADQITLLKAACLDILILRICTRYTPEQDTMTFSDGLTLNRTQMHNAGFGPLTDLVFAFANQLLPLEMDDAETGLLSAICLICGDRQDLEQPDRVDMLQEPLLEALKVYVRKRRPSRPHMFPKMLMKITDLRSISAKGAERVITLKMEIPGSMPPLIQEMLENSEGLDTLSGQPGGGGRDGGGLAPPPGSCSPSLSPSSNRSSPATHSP
human RAR-related Orphan Receptor beta (RORb), RORB (gene 6096), sequence (Q92753 whole entry, looked up, the tested form may be a part): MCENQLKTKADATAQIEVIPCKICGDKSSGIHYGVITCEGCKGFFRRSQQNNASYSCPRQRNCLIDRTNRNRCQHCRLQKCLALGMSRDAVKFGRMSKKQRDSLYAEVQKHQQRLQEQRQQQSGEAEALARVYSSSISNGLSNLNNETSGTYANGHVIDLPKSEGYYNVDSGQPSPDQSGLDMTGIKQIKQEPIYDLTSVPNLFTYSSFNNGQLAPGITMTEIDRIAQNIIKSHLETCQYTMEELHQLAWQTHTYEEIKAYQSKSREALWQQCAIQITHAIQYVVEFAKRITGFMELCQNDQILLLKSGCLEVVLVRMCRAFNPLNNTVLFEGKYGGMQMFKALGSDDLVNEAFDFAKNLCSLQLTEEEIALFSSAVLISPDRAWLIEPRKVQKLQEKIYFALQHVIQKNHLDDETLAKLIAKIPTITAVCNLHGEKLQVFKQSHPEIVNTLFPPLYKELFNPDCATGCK
human Peroxisome Proliferator-activated Receptor alpha (PPARa), PPARA (gene 5465), sequence (Q07869 whole entry, looked up, the tested form may be a part): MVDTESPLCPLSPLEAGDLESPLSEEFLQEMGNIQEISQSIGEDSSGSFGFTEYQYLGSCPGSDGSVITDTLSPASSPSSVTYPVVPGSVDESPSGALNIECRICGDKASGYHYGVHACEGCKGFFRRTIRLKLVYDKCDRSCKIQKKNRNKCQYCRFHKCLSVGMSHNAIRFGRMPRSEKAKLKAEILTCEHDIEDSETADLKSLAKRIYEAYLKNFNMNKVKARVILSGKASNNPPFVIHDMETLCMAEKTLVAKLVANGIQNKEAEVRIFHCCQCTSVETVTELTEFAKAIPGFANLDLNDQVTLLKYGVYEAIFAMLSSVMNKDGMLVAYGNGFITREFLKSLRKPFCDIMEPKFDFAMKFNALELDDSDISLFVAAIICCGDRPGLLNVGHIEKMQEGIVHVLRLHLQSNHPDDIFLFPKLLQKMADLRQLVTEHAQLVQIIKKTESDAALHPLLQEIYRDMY
Peroxisome proliferator-activated receptor gamma (Homo sapiens), sequence (P37231 whole entry, looked up): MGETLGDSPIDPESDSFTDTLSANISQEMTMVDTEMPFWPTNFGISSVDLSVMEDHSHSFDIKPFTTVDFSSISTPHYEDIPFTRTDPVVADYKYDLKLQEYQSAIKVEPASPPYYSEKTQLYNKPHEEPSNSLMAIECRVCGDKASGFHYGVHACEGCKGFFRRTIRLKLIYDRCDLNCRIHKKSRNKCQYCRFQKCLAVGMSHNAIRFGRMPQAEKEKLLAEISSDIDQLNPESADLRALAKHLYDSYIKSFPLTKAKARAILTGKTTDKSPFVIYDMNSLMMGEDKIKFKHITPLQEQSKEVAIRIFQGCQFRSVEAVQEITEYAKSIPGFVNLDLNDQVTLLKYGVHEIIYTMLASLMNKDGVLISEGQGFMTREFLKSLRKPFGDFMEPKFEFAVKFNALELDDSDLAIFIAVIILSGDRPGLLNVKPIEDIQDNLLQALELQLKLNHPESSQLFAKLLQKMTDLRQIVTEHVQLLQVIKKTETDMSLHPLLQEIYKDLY

O=C1c2ccccc2C(=O)N1CCc1noc(-c2ccc(CN3CCCCCC3)s2)n1
inactive: [1] | [2] | [3]
active: [4] 2720 nM

O=C1O[C@H]([C@@H](O)CO)C(O)=C1O
inactive: [1] | [2] | [3]

CCN(Cc1cccnc1)C(=O)c1cccc(Cl)c1[C@]1(C)C(=O)N(Cc2ccc(OC)cc2OC)c2ccc(Cl)cc21
active: [3] 5.12 µM | [4] 26.2 nM
inactive: [1] | [2] | [5]

CCN(CC)C(=O)c1cc(S(=O)(=O)Cc2ccccc2)c(N2CCC(c3ccccc3)CC2)cc1N(CC)CCN(C)C
active: [2] 28.7 µM | [3] 6.12 µM | [4] 91 nM
inactive: [6] | [5]

CC(C)(c1cc(Br)c(O)c(Br)c1)c1cc(Br)c(O)c(Br)c1
inactive: [7] | [6] | [5]
active: [2] 36 µM | [3] 28 µM | [4] 6.78 µM and 10.5 µM

O=C(O)c1ccccc1-n1cc(C(=O)O)c(=O)c2cc(Nc3c(F)cc(F)cc3Cl)c(Cl)cc21
inactive: [1] | [2] | [7] | [6] | [3] | [4] | [5] | [8]

Oc1ccc2ccccc2c1
inactive: [9] | [2] | [4] | [8]
active: [3] 10.7 µM

O=C(OCCCCCCOC(=O)c1ccccc1)c1ccccc1
active: [3] 20.7 µM
inactive: [1] | [2] | [7] | [4] | [5]

c1ccc2n[nH]nc2c1
inactive: [1] | [2] | [6] | [3] | [4] | [8]

CCCCCCCC[Si](OCC)(OCC)OCC
active: [3] 18.4 µM
inactive: [1] | [2] | [7] | [6] | [5] | [8]

CCO[Si](CCCNC(N)=O)(OCC)OCC
inactive: [2] | [6] | [3] | [5]

CCCCCCCCN(C)CCCCCCCC
inactive: [1] | [2] | [7] | [3] | [4] | [5] | [8]

CC(=O)N1CCN(c2ccc(OC[C@H]3CO[C@](Cn4ccnc4)(c4ccc(Cl)cc4Cl)O3)cc2)CC1
inactive: [2] | [4]
active: [3] 23.8 µM

COc1cccc([C@H](O)C2CCN(CCc3ccc(F)cc3)CC2)c1OC
inactive: [1] | [2] | [3] | [4] | [5]

O=c1ccc2ccccc2o1
inactive: [2] | [6] | [3]

Cc1cc(F)ccc1-c1cc(N2CC[C@@H](O)[C@H]2CO)ncc1N(C)C(=O)C(C)(C)c1cc(C(F)(F)F)cc(C(F)(F)F)c1
active: [2] 12.8 µM | [3] 5.65 µM | [4] 1140 nM
inactive: [1]

CN1C(=O)N(c2ccccc2Br)Cc2cnc(Nc3ccc4c(c3)OCC(CO)O4)nc21 (stereo not given)
inactive: [10] | [4]
active: [2] 28.1 µM | [3] 2.28 µM

Cc1cc2c(cc1C(F)(F)F)N(C(=O)Nc1ccc(Oc3cccnc3C)nc1)CC2
active: [3] 9.22 µM
inactive: [1] | [2] | [7] | [4] | [5]

Clc1ccccc1C(c1ccccc1)(c1ccccc1)n1ccnc1
active: [2] 31.5 µM | [3] 13.7 µM | [4] 240 nM

C[C@]12CC[C@@H]3c4ccc(O)cc4CC[C@H]3[C@@H]1CCC2=O
active: [3] 20.7 µM
inactive: [9] | [2] | [8]

CN(C)c1ccc(C(=C2C=CC(=[N+](C)C)C=C2)c2ccc(N(C)C)cc2)cc1
inactive: [1] | [7]
active: [2] 10.3 µM | [3] 2.42 µM

OCCO
inactive: [1] | [2] | [7] | [6] | [3] | [4] | [5] | [8]

From PubChem BioAssay (EPA / NIEHS)
